Test [1] concerns Human papillomavirus type 1a protein E7 (residues 44-93). The test is described as follows: small molecules binding HPV E7 44-93 – biochemical, small-molecule microarray, residues 44-93, 635 nm fluorescence, primary screen (AID 1108).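 Note: E7 fragment applied at 1 µg/mL in TBST for 1 h at 4 C; score combines spot fluorescence with its signal to noise ratio.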 The following applies: fluorescence 635 nm, higher = more signal.
Test [2] can be described thus: hepatitis C replication reporter changes, two-sided – Huh7 cells, luciferase reporter, HCV replication inhibitor project, primary screen (AID 1109).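 Note: huh7 hepatoma cells harbouring a luciferase neomycin HCV replicon reporter; luciferase luminescence as measure of HCV replicon replication; test concentration not given here.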 As to conditions: Huh7 HCV replicon luciferase reporter, 48 h; higher = more signal. A general note: A reporter such as luciferase makes a cellular process visible.
The target of test [3] is Left-right determination factor 2 (Homo sapiens) (UniProt O00292). The experiment in a line: small molecules binding LEFTY2 protein – biochemical, small-molecule microarray, 635 nm fluorescence scan, primary screen (AID 1110). As to conditions: higher = more signal.
The target of test [4] is Calmodulin-1 (Homo sapiens) (UniProt P0DP23). The test is described as follows: small molecules binding calmodulin-1 with EGTA – biochemical, small-molecule microarray, Cy5-labelled CALM1, profiling panel (AID 1111).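 Note: labelled calmodulin applied in Tris saline Tween buffer holding calcium plus EGTA and DTT.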 The following applies: Cy5-CALM1 binding fluorescence, higher = more signal.
Test [5] has the same target. The test is described as follows: small molecules binding Ca-loaded calmodulin-1 – biochemical, small-molecule microarray, Cy5-labelled CALM1, plus calcium, artefact control for SMM control-protein annotation, profiling panel (AID 1112).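 Note: score merges spot fluorescence with signal to noise from triplicate slides.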 The following applies: Cy5-CALM1 binding fluorescence, higher = more signal.
Test [6] is described as follows: probe aWnt5a binding to arrayed compounds – biochemical, biotinylated probe, 635/667 nm fluorescence, primary screen (AID 1113).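 Note: score merges 667 nm fluorescence intensity with signal-to-noise per printed feature.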 As to conditions: small-molecule microarray, higher = more signal.
Test [7] in a line: probe aShh binding to arrayed compounds – biochemical, biotinylated probe, 635/667 nm fluorescence, primary screen (AID 1114).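 Note: probe is biotin-labelled aShh protein from a stem cell growth factor screen; measures binding of labelled protein to compounds printed on the slide; score merges feature fluorescence at 667 nm with signal-to-noise.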 The following applies: small-molecule microarray, higher = more signal.
Test [8] is described as follows: probe aNog binding to arrayed compounds – biochemical, biotinylated probe, 635/667 nm fluorescence, primary screen (AID 1115).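 Note: probe is biotinylated aNog protein used at 0.15 µg/mL for 1 h at 4 C; z-score combines 667 nm fluorescence of each spot with its signal to noise.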 The following applies: small-molecule microarray, higher = more signal.
The target in test [9] is Torsin-1A-interacting protein 1 (Homo sapiens) (UniProt Q5JTV8). The experiment in a line: compound microarray binding of lysate hLAP1 – cell lysate, small-molecule microarray, COS7 lysate, 635/667 nm fluorescence, primary screen (AID 1116). As to conditions: 635 nm fluorescence, higher = more signal.
Test [10] deals with Alpha-bungarotoxin (Bungarus multicinctus) (UniProt P60615). The experiment in a line: compounds binding labelled alpha-BTX control protein – biochemical, small-molecule microarray, Alexa647 label, 635/667 nm fluorescence, artefact control for SMM control protein annotation, profiling panel (AID 1117). The following applies: alpha-BTX-A647 binding fluorescence, higher = more signal.

The target in another test is Albumin (Bos taurus) (UniProt P02769). The experiment in a line: compounds binding labelled BSA control protein – biochemical, small-molecule microarray, Alexa647 label, 635/667 nm fluorescence, artefact control for SMM control protein annotation, profiling panel (AID 1118).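 Note: score merges 667 nm emission intensity and signal-to-noise per printed compound spot.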 The following applies: BSA-A647 binding, fluorescence 635 nm, higher = more signal.
Test [11] in a line: probe aXIP binding to arrayed compounds – biochemical, NeuroSMM set, 635/667 nm fluorescence, primary screen (AID 1119).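 Note: probe is the protein aXip251-270 applied at 1 µg/mL to compound-printed slides; binding of probe to printed compounds measured as 667 nm fluorescence plus signal to noise.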 The following applies: small-molecule microarray, higher = more signal, called active from +8 up or from −8 down.
Test [12] is described as follows: probe aNOTCH3 binding on compound microarray – biochemical, small-molecule microarray, 635/667 nm fluorescence, primary screen (AID 1120).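 Note: probe is a biotin-tagged antibody raised against NOTCH3 rather than NOTCH3 protein; score merges spot fluorescence near 667 nm with spot signal to noise.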 As to conditions: higher = more signal.
Test [13] can be described thus: probe aNOTCH2 binding on compound microarray – biochemical, small-molecule microarray, 635/667 nm fluorescence, primary screen (AID 1121).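 Note: score merges feature fluorescence read at 667 nm with its signal to noise.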 The following applies: higher = more signal.
For test [14], the target named is Carbonic anhydrase 2 (Homo sapiens) (UniProt P00918). The test is described as follows: compounds binding carbonic anhydrase 2 – biochemical, small-molecule microarray, Alexa647-labelled CAII, profiling panel (AID 1122). As to conditions: CAII-A647 binding fluorescence, higher = more signal.
A short description of test [15]: COS7 lysate on small-molecule microarray, probe aHis, 635 nm (AID 1123).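 Note: z-score combines 667nm fluorescence intensity with signal-to-noise per printed compound spot.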 As to conditions: COS7 cell lysate, fluorescence, higher = more signal.
Test [16] can be described thus: probe aLAP1 signal on lysate-treated microarray – cell lysate, small-molecule microarray, COS7 lysate, primary screen (AID 1124).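 Note: lysate comes from COS7 cells expressing LAP1 and is applied at 0.3 µg/mL; score merges spot fluorescence near 667 nm with signal-to-noise over triplicate slides.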 As to conditions: probe aLAP1, fluorescence, higher = more signal.
The next test deals with Sam68 (KHDRBS1). The test is described as follows: compounds binding KHDRBS1 protein – biochemical, small-molecule microarray, 635 nm fluorescence, primary screen (AID 1125).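 Note: score merges 667 nm channel intensity with signal to noise over triplicate slides.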 The following applies: higher = more signal.
Test [17] deals with Chordin-like protein 2 (CHRDL2). The test is described as follows: compounds binding chordin-like 2 – biochemical, small-molecule microarray, 635 nm fluorescence, primary screen (AID 1126).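 Note: printed compound slides probed with Chrdl2 protein at 4 µg/mL for 1 h at 4 C; score merges 667 nm emission intensity with signal to noise over three replicate slides.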 As to conditions: fluorescence 635 nm, higher = more signal.
In test [18] the target is Concanavalin-A (Canavalia ensiformis) (UniProt P02866). The experiment in a line: compounds binding concanavalin A lectin – biochemical, small-molecule microarray, Alexa647 label, 635 nm, artefact control for SMM control protein annotation, primary screen (AID 1127).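 Note: z combines 667 nm emission intensity with signal-to-noise across three replicate slides.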 The following applies: ConA-A647 binding fluorescence, higher = more signal.

The source made the active and inactive calls.

Torsin-1A-interacting protein 1 (Homo sapiens), sequence (Q5JTV8 whole entry, looked up): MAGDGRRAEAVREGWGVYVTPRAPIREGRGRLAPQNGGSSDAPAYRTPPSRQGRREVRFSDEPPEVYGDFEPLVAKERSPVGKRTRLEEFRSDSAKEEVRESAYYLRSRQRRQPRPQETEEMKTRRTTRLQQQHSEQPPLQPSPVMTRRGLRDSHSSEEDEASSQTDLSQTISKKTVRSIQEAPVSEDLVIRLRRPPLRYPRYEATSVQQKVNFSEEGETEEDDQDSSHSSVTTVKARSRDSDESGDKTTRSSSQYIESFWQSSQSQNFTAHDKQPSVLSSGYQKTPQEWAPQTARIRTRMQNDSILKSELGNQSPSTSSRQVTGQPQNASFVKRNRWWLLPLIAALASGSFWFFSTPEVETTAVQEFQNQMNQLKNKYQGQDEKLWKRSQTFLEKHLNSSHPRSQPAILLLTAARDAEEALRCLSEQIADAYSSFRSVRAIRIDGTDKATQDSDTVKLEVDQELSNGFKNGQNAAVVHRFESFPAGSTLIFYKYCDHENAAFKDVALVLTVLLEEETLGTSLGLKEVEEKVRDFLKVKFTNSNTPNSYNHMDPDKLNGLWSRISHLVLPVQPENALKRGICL
Albumin (Bos taurus), sequence (P02769 whole entry, looked up): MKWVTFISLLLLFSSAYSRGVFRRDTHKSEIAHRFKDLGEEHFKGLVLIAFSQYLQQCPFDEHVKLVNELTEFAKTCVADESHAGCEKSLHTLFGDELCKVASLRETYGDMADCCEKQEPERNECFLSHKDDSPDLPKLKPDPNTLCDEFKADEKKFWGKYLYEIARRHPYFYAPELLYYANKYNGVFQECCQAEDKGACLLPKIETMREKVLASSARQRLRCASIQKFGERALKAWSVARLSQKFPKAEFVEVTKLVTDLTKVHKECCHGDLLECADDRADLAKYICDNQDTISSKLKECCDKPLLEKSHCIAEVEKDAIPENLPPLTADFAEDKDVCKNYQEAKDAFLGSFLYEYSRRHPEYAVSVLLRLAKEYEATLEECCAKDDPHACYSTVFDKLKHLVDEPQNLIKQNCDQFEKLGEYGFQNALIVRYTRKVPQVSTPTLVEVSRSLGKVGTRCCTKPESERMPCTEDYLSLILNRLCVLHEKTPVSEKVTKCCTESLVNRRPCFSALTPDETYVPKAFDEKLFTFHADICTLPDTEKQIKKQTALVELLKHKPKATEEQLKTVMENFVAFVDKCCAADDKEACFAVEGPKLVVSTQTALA
Left-right determination factor 2 (Homo sapiens), sequence (O00292 whole entry, looked up): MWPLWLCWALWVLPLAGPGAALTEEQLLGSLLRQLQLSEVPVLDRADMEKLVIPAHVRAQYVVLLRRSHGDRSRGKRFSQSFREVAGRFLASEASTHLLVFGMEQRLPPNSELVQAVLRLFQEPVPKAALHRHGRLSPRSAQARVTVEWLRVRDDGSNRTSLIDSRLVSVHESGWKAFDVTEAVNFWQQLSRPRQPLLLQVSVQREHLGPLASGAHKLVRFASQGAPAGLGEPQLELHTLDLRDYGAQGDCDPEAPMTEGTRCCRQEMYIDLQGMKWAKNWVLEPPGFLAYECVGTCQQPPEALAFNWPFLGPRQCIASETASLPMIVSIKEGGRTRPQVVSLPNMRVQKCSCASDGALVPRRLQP
Alpha-bungarotoxin (Bungarus multicinctus), sequence (P60615 whole entry, looked up): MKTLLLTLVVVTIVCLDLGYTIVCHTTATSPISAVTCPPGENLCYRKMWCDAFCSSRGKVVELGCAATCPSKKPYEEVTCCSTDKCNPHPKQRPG
Concanavalin-A (Canavalia ensiformis), sequence (P02866 whole entry, looked up): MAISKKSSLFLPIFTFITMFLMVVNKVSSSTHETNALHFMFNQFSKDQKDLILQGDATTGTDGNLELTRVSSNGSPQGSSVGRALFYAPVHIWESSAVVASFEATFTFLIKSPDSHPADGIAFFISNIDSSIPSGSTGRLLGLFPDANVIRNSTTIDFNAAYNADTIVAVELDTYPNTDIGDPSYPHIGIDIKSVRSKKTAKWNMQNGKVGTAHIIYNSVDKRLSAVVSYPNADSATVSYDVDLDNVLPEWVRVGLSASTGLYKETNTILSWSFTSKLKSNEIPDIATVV

`CCOC(=O)CCN1C(=O)[C@H]2[C@H]3[C@H](O)[C@H](O)CC(=NO[C@@H]4O[C@H](CO)[C@@H](O)[C@H](O)[C@H]4O)[C@@H]3CC[C@H]2C1=O`: the composite z-score in [1] is 1.21; in test [3] it was 0.809; in test [4], -0.896; in test [5], -1.99; in test [6], -0.0417; in test [7] it was 0.296. The composite z-score in test [8] was -0.0784; in [9] it was 0.533; in test [10] it was 0.844; with Albumin (Bos taurus) it was 0.83; in [12], 0.207; in test [13] it was -0.0698. In addition, the composite z-score is 0.381 in test [14]; 0.279 in test [15]; -0.0046 in test [16]; 1.3 in the test on Sam68 (KHDRBS1); 1.04 in test [17]; 0.322 in [18]. This compound registered a z-score in test [2] of 0.891. The composite Z-score in [11] was 0.397 (inactive).
For the compound `Cc1cc(C)c(-c2cc([C@H](C)ON=C[C@@H](C)[C@H](OCc3ccccc3)C(C)C)on2)c(C)c1`, the composite z-score in test [1] was -1.42; in test [3], -0.0341; in test [4], -0.27; in test [5], -0.34; in test [6], -0.0403; in test [7], 0.0815. For the same compound, the composite z-score in [8] was -0.168; in [9], -0.601; in test [10], 0.108; in the test with Albumin (Bos taurus), -0.365; in [12] it was -0.061; in test [13] it was -0.185. In addition, the composite z-score in [14] was -0.206; in test [15], -0.244; in [16], -0.637; with Sam68 (KHDRBS1), -0.686; in [17], -0.11; in [18], -0.412. Further, the z-score in test [2] was -2.06. Moreover, the composite Z-score in test [11] was 0.687 (inactive).
Consider `COc1cccc([C@H]2Oc3ccc(OC)cc3C(=NO[C@@H](C)c3cc(-c4c(C)cc(C)cc4C)no3)[C@@H]2O)c1`, for which the composite z-score in [1] was -0.355; in [3], -2.35; in [4] it was -0.831; in test [5] it was 0.668; in test [6] it was -0.172; in test [7], -0.195. For the same compound, the composite z-score in [8] is 0.0983; in test [9], -0.589; in test [10], -0.628; in the test with Albumin (Bos taurus), -1.31; in [12], -0.305; in [13] it was -0.155. Moreover, the composite z-score was 0.108 in test [14]; -0.552 in [15]; 0.843 in test [16]; -0.156 in the test with Sam68 (KHDRBS1); -0.861 in [17]; -1.57 in test [18]. The z-score in [2] is -1.71. Besides, the composite Z-score in [11] is -0.238 (inactive).
As to `CC(C)[C@@H](OCc1ccccc1)[C@H](C)C=NO[C@@H](C)c1cn([C@H](CO)Cc2ccccc2)nn1`, the composite z-score is 0.402 in test [1]; 0.277 in test [3]; -0.38 in [4]; -0.281 in [5]; -0.135 in test [6]; -0.273 in test [7]. The composite z-score in test [8] was 0.0715; in test [9] it was 0.217; in [10], -0.0804; with Albumin (Bos taurus), 0.449; in [12], 0.209; in test [13], -0.146. Besides, the composite z-score in test [14] is -0.227; in [15], -0.205; in test [16], -0.0074; in the test with Sam68 (KHDRBS1), 0.706; in test [17], 0.191; in [18] it was -0.36. The z-score in test [2] was -1.87. Besides, in [11], the composite Z-score was -0.0527 (inactive).
Consider `CCN1C(=O)[C@H]2[C@H]3[C@H](O)[C@H](O)CC(=NO[C@@H]4O[C@H](COC(C)=O)[C@@H](OC(C)=O)[C@H](OC(C)=O)[C@H]4OC(C)=O)[C@@H]3CC[C@H]2C1=O`, for which the composite z-score is 0.519 in test [1]; 0.671 in test [3]; -0.41 in test [4]; -0.564 in test [5]; 0.0151 in test [6]; 0.126 in [7]. For the same compound, the composite z-score in [8] was 0.166; in test [9], 0.256; in test [10] it was 0.721; with Albumin (Bos taurus), 0.646; in test [12] it was 0.0479; in test [13], -0.044. Besides, the composite z-score was -0.0179 in test [14]; 0.415 in test [15]; 0.781 in test [16]; 1.22 in the test on Sam68 (KHDRBS1); 0.58 in test [17]; -0.441 in [18]. Besides, in test [2], the z-score was -0.835. Moreover, the composite Z-score in test [11] was 0.581 (inactive).
For the compound `CON=C(C)CCN1CCCc2nc(C)c(C)cc21`, the composite z-score in test [1] is 0.365; in test [3] it was 0.685; in test [4], -0.209; in test [5], -1.02; in test [6] it was -0.0405; in [7], 0.151. Moreover, the composite z-score was 0.177 in [8]; 0.501 in test [9]; 0.0599 in [10]; -0.353 with Albumin (Bos taurus); 0.0496 in [12]; -0.0769 in test [13]. Further, the composite z-score in [14] turned out to be 0.438; in test [15] it was 1.42; in test [16], 0.234; in the test on Sam68 (KHDRBS1) it was 1.1; in test [17], 0.637; in test [18], 0.374. In [2], this compound came in with a z-score of 0.115. Also, the composite Z-score in [11] is 0.599 (inactive).
As for `CCCNC(=O)OC[C@H]1O[C@H](CCON=C2C[C@@H](O)[C@@H](O)[C@@H]3[C@@H]4C(=O)N(CC)C(=O)[C@@H]4CC[C@@H]23)C=C[C@@H]1Oc1ccc(OC)cc1`, the composite z-score in test [1] is 0.938; in test [3], 0.928; in test [4], 0.0716; in test [5], -0.795; in test [6] it was -0.141; in [7] it was 0.531. Further, the composite z-score in test [8] is 0.084; in [9], -0.0137; in test [10], 0.512; in the test with Albumin (Bos taurus), 0.148; in [12], 0.217; in test [13] it was -0.136. In addition, the composite z-score in [14] stood at 0.575; in [15], 0.572; in [16], 0.73; in the test with Sam68 (KHDRBS1), 1.32; in test [17], 0.929; in test [18] it was 0.728. In [2], this compound displayed a z-score of -1.33. Further, the composite Z-score in [11] is -0.477 (inactive).
Take `CCN1C(=O)[C@H]2[C@H]3[C@H](O)[C@H](O)CC(=NOC[C@@H](O)[C@H]4O[C@@H]5OC(C)(C)O[C@@H]5[C@H]4O)[C@@H]3CC[C@H]2C1=O`: the composite z-score in test [1] was -0.629; in test [3], 0.484; in test [4], -0.154; in test [5] it was -0.324; in test [6] it was -0.096; in [7], -0.0289. Moreover, the composite z-score in test [8] was -0.0733; in test [9] it was -0.209; in [10], 0.0203; with Albumin (Bos taurus) it was 0.0226; in test [12], -0.299; in test [13] it was -0.0662. Besides, the composite z-score in test [14] is 0.343; in test [15], 0.324; in test [16] it was -0.203; in the test on Sam68 (KHDRBS1) it was -0.0334; in [17] it was -0.736; in test [18] it was -0.406. In addition, the z-score in test [2] is -0.299. For the same compound, in test [11], the composite Z-score is -0.485 (inactive).

Values taken from PubChem BioAssay.
